What all share (experiment): DAPPL (digital affinity profiling via proximity ligation, sequencing); 10 mM Tris-HCl pH 7.5, 50 mM NaCl, 1 mM DTT, 4% glycerol, room temperature, 30 min; GST-TFs on glutathione beads, 16-mer random dsDNA library, 0.1% formaldehyde crosslink after washing; high values mean tight binding
For one experiment, the target named is T1, FLI1 (Homo sapiens, UniProt Q01543 1-452).
T1 sequence: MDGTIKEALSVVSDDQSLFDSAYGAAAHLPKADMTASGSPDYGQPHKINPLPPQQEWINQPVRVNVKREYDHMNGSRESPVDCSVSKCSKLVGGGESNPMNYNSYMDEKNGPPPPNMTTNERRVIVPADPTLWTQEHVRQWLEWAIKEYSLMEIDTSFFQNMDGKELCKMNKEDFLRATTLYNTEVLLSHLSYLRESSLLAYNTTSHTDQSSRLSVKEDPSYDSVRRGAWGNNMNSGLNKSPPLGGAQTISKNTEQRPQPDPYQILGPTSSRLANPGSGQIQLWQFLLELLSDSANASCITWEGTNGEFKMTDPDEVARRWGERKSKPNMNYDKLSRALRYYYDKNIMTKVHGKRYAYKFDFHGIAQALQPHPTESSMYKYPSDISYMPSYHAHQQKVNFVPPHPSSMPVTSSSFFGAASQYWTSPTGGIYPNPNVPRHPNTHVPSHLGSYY
Conditions: protein: recombinant; tags: N-terminal GST; dsDNA, one strand shown. In outline:
(§1)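 Human transcription factors were made in yeast as GST fusions, captured on glutathione beads and barcoded with DNA. With a tag-only sample included, the pool was incubated with 200 nmole of a random double-stranded 16-mer DNA library in Tris/NaCl/DTT/glycerol buffer at room temperature for 30 min, then crosslinked with 0.1% formaldehyde after washing, ligated by proximity, amplified and sequenced. For binding signal, each hexamer's read frequency for a factor is divided by its frequency for the tag-only sample.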

The next experiment has as its target T2, ELK1 (Homo sapiens, UniProt P19419 1-428).
T2 sequence: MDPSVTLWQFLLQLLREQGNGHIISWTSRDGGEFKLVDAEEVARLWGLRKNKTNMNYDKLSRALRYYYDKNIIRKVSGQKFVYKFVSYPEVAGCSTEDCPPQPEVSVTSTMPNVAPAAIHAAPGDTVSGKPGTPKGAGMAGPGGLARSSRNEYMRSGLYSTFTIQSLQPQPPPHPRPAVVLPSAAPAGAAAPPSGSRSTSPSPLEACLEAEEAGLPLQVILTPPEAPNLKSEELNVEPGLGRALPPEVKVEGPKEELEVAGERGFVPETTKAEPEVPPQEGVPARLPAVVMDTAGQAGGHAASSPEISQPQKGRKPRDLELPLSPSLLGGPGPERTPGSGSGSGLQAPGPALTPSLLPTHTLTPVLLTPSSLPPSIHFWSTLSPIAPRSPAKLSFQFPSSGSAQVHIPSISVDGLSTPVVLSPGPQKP
Conditions: protein: recombinant; tags: N-terminal GST; dsDNA, one strand shown. The method, boiled down:
as §1

Another experiment has as its target T3, GABPA (Homo sapiens, UniProt Q06546 1-454).
T3 sequence: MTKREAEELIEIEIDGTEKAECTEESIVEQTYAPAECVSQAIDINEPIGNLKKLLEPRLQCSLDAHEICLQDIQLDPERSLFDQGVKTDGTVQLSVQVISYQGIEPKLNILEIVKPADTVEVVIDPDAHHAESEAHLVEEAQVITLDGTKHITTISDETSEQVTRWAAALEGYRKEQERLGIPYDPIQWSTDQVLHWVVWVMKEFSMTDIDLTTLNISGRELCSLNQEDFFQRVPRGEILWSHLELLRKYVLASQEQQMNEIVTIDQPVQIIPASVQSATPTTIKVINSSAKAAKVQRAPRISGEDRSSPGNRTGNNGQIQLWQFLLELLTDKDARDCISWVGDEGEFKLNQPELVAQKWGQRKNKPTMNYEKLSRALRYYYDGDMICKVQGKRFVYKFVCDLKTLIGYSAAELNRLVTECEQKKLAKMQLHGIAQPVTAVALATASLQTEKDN
The conditions noted are these: protein: recombinant; tags: N-terminal GST; dsDNA, one strand shown. The method, boiled down: as §1

For a further experiment, the target named is T4, ERG (Homo sapiens, UniProt P11308 1-479).
T4 sequence: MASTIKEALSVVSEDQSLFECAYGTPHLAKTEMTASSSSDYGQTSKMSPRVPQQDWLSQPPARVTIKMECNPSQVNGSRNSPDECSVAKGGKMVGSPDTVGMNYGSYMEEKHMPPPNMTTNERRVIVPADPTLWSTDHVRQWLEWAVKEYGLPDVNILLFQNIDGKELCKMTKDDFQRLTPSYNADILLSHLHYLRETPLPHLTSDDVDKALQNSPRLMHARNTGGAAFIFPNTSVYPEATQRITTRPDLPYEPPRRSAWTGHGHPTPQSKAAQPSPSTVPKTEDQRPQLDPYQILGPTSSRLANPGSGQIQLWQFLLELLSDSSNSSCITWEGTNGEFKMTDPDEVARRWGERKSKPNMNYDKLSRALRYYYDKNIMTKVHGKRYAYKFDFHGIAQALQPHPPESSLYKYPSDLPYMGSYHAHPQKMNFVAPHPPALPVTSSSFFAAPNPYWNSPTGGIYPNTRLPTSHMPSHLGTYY
Conditions: protein: recombinant; tags: N-terminal GST; dsDNA, one strand shown. In outline:
as §1

The next experiment concerns the target ELF1 (Homo sapiens, UniProt P32519 1-619). The conditions noted are these: protein: recombinant; tags: N-terminal GST; dsDNA, one strand shown. The method, boiled down: as §1
A further experiment deals with T5, EHF (Homo sapiens, UniProt Q9NZC4 1-300).
T5 sequence: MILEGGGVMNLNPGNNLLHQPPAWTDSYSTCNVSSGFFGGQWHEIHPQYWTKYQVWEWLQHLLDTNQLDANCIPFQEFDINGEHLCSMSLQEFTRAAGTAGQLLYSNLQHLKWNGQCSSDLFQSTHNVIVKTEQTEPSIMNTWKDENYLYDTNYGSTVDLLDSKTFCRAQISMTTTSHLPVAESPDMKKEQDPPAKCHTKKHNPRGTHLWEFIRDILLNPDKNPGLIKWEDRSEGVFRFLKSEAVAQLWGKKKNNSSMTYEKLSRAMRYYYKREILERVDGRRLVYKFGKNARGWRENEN
The conditions noted are these: protein: recombinant; tags: N-terminal GST; dsDNA, one strand shown. The method, boiled down:
as §1

For another experiment, the target named is SPI1 (Homo sapiens, UniProt P17947 1-270). The conditions noted are these: protein: recombinant; tags: N-terminal GST; dsDNA, one strand shown. The method, boiled down: as §1
The next experiment concerns the target SPIB (Homo sapiens, UniProt Q01892 1-262). The conditions noted are these: protein: recombinant; tags: N-terminal GST; dsDNA, one strand shown. In outline:
as §1

A further experiment has as its target T6, ELK3 (Homo sapiens, UniProt P41970 1-407).
T6 sequence: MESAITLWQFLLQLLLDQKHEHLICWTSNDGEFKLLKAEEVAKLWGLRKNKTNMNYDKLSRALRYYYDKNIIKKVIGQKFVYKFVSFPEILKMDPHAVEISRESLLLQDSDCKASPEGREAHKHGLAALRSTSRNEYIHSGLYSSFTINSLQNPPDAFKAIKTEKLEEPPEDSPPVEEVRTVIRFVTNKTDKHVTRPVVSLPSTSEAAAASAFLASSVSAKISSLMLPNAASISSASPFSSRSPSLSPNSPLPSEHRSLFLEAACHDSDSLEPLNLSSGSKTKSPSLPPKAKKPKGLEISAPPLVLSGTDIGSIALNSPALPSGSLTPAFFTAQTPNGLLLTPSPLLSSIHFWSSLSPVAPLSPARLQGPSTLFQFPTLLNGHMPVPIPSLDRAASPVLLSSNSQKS
Conditions: protein: recombinant; tags: N-terminal GST; dsDNA, one strand shown. In outline:
as §1

A further experiment has as its target T7, FEV (Homo sapiens, UniProt Q99581 1-238).
T7 sequence: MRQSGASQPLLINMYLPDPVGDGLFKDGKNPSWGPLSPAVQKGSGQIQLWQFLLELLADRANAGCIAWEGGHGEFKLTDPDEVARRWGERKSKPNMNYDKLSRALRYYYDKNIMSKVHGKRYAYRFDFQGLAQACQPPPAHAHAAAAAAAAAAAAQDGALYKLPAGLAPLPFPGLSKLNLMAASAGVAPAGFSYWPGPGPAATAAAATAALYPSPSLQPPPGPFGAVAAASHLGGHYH
The conditions noted are these: protein: recombinant; tags: N-terminal GST; dsDNA, one strand shown. The method, boiled down:
as §1

For the next experiment, the target named is ETV5 (Homo sapiens, UniProt P41161 1-510). Conditions: protein: recombinant; tags: N-terminal GST; dsDNA, one strand shown. In outline: as §1
Chain of ETV5 (P41161 whole entry): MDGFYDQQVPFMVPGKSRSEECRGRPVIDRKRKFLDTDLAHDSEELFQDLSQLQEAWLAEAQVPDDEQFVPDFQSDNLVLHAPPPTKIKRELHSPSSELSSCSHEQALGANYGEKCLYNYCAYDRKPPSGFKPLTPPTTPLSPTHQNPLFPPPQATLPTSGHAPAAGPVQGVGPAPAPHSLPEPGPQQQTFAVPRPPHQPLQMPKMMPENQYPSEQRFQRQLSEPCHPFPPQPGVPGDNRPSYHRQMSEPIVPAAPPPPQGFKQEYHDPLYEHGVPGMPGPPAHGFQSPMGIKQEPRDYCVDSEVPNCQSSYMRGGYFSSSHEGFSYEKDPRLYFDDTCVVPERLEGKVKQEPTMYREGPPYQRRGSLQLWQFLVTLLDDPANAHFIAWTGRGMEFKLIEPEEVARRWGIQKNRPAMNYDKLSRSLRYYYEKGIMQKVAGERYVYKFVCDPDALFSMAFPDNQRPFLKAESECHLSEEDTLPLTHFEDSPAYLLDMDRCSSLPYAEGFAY
The next experiment concerns the target HSF1 (Homo sapiens, UniProt Q00613 1-529). Conditions: protein: recombinant; tags: N-terminal GST; chain copies: 3; dsDNA, one strand shown. The method, boiled down: as §1
Another experiment addresses T8, SPIC (Homo sapiens, UniProt Q8N5J4 1-248).
T8 sequence: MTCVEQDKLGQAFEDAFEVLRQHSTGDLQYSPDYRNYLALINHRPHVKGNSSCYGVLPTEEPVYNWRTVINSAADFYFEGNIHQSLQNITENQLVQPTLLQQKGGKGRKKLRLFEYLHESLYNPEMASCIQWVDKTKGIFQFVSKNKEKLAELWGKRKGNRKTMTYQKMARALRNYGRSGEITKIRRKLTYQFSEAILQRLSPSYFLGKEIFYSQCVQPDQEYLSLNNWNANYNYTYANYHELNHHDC
The conditions noted are these: protein: recombinant; tags: N-terminal GST; dsDNA, one strand shown. The method, boiled down: as §1

The target in a further experiment is ELF4 (Homo sapiens, UniProt Q99607 1-663). The conditions noted are these: protein: recombinant; tags: N-terminal GST; dsDNA, one strand shown. The method, boiled down:
as §1

The next experiment concerns the target T9, ELK4 (Homo sapiens, UniProt P28324-2 1-405).
T9 sequence: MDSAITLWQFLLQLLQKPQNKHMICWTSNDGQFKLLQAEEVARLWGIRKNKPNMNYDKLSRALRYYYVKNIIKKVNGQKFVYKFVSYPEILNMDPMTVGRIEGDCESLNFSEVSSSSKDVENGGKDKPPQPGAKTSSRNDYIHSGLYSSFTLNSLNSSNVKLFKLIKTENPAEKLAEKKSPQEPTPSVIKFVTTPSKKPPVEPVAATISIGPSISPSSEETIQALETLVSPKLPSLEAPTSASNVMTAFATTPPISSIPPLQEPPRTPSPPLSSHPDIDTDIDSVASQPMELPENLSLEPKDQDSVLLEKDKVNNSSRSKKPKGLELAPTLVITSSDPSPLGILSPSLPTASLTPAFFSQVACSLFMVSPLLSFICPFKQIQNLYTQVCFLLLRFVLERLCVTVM
Conditions: protein: recombinant; tags: N-terminal GST; dsDNA, one strand shown. The method, boiled down:
as §1

The next experiment deals with T10, ETV2 (Homo sapiens, UniProt O00321 1-342).
T10 sequence: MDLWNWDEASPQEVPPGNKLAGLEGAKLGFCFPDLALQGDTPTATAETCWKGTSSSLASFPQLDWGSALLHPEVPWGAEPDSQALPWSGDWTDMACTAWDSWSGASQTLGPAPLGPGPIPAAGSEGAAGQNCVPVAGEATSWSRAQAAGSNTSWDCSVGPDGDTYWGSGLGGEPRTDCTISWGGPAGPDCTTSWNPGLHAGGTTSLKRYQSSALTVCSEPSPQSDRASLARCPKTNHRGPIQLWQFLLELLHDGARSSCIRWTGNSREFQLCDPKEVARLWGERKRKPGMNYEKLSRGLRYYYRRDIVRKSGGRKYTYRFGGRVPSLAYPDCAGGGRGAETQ
The conditions noted are these: protein: recombinant; tags: N-terminal GST; dsDNA, one strand shown. The method, boiled down: as §1

Another experiment has as its target T11, ELF3 (Homo sapiens, UniProt P78545 1-371).
T11 sequence: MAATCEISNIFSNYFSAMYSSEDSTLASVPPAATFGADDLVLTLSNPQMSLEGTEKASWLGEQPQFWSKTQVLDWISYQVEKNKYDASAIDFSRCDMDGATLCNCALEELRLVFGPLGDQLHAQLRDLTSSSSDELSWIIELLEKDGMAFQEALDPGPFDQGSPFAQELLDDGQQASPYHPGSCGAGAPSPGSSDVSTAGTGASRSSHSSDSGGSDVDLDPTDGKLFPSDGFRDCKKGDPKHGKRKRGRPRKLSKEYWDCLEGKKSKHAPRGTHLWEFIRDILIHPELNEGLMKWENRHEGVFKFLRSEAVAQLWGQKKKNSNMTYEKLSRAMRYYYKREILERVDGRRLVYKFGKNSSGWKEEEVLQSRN
Conditions: protein: recombinant; tags: N-terminal GST; dsDNA, one strand shown. In outline:
as §1

The target in the next experiment is ETV1 (Homo sapiens, UniProt P50549 1-477). The conditions noted are these: protein: recombinant; tags: N-terminal GST; dsDNA, one strand shown. In outline: as §1
Chain of ETV1 (P50549 whole entry): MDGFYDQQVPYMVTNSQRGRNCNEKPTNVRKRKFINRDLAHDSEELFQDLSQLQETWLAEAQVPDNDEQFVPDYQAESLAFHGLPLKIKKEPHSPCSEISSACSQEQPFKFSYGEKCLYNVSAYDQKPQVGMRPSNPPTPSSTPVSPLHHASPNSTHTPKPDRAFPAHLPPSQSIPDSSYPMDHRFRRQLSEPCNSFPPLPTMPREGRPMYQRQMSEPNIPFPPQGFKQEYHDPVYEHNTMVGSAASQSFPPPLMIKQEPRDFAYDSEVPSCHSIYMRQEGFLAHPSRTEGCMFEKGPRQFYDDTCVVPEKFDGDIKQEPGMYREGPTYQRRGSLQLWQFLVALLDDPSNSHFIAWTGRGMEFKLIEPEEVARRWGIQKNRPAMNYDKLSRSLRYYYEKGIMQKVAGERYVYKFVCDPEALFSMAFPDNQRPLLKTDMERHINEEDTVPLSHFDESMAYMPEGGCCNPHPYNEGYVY

Chain of ELF4 (Q99607 whole entry): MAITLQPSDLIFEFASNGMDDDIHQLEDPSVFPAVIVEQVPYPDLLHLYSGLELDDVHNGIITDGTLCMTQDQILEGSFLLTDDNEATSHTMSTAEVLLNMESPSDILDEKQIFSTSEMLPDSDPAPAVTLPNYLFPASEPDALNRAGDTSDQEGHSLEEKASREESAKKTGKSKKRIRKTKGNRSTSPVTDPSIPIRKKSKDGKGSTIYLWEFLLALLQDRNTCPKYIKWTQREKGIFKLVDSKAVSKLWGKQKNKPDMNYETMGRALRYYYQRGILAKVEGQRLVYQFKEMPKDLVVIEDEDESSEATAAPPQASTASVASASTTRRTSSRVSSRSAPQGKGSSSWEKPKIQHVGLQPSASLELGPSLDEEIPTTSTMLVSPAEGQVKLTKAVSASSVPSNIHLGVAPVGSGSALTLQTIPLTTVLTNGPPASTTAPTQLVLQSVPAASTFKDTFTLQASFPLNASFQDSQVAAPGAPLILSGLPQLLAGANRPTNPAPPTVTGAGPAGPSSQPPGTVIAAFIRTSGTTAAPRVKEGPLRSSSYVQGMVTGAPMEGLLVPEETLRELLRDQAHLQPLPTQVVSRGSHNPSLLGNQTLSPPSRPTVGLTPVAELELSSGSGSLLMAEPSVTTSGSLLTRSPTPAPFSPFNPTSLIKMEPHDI
Chain of HSF1 (Q00613 whole entry): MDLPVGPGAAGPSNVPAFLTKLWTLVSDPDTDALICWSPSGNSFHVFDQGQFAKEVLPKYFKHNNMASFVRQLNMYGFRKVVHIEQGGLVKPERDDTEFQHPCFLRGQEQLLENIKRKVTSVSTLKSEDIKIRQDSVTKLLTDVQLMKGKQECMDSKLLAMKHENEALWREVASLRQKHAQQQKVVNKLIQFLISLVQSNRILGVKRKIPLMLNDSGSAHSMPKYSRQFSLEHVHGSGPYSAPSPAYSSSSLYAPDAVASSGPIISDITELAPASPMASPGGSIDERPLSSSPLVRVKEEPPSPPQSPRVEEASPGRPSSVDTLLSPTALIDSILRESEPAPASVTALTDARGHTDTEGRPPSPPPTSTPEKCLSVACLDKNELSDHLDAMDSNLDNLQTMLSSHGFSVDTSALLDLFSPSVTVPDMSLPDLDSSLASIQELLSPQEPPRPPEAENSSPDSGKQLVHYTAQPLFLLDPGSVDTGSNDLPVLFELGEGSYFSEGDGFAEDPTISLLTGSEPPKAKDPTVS
Chain of ELF1 (P32519 whole entry): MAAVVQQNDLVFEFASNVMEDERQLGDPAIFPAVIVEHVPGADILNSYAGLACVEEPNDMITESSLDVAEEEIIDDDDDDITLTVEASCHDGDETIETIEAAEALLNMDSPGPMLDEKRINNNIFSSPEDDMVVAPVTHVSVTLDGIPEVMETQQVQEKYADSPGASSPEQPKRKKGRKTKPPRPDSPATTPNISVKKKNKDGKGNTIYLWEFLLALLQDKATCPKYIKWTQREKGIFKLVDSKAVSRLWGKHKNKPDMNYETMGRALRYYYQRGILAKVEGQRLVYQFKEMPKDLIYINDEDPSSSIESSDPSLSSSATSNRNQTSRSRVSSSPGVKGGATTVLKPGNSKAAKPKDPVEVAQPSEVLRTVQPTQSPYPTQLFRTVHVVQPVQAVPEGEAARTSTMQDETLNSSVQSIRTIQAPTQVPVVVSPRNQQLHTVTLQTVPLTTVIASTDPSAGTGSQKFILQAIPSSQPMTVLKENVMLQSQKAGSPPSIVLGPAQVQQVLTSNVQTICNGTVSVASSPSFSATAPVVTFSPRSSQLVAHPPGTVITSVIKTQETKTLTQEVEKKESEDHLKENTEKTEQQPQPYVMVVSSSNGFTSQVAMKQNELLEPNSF
Chain of SPIB (Q01892 whole entry): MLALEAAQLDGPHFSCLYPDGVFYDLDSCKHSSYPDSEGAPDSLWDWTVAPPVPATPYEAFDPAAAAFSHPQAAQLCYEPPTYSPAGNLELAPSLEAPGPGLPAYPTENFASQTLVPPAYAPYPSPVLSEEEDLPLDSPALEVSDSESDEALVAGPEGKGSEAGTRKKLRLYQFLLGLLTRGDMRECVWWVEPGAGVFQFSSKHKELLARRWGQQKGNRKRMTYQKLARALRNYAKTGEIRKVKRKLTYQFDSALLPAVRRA

Regarding TGAATG, the binding signal with FLI1 is 1.16 fold enrichment (6-mer frequency, TF over GST control); in the experiment with ELK1, 1.28 fold enrichment (6-mer frequency, TF over GST control); with GABPA, 1.17 fold enrichment (6-mer frequency, TF over GST control); in the experiment with ERG, 1.21 fold enrichment (6-mer frequency, TF over GST control); with ELF1, 1.2 fold enrichment (6-mer frequency, TF over GST control); in the experiment with EHF it was 1.19 fold enrichment (6-mer frequency, TF over GST control). The binding signal is 1.26 fold enrichment (6-mer frequency, TF over GST control) with SPI1; 1.23 fold enrichment (6-mer frequency, TF over GST control) in the experiment with SPIB; 1.09 fold enrichment (6-mer frequency, TF over GST control) with ELK3; 1.19 fold enrichment (6-mer frequency, TF over GST control) in the experiment with FEV; 1.1 fold enrichment (6-mer frequency, TF over GST control) with ETV5; 1.15 fold enrichment (6-mer frequency, TF over GST control) with HSF1. Moreover, the binding signal was 1.03 fold enrichment (6-mer frequency, TF over GST control) with SPIC; 1.16 fold enrichment (6-mer frequency, TF over GST control) with ELF4; 1.2 fold enrichment (6-mer frequency, TF over GST control) with ELK4; 1.37 fold enrichment (6-mer frequency, TF over GST control) with ETV2; 1.08 fold enrichment (6-mer frequency, TF over GST control) with ELF3; 1.14 fold enrichment (6-mer frequency, TF over GST control) in the experiment with ETV1.

The values are drawn from publication PMC7862700, “An all-to-all approach to the identification of sequence-specific readers for epigenetic DNA modifications on cytosine”.
